# Cruzain noTriton: cruzain (T. cruzi) inhibition without detergent; AID 1476; Potency, µM, for inactives: max response, negative = inhibition, usual class: inhibitors; purified cruzain, Z-FR-AMC fluorescence, no detergent; 2.3% of 200,000 active;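 further: plate controls were enzyme without inhibitor for no effect and buffer without enzyme for full effect; nearly all actives have a fitted effect of over 40% in size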
# Target sequence (P25779 123-467 limits assumed): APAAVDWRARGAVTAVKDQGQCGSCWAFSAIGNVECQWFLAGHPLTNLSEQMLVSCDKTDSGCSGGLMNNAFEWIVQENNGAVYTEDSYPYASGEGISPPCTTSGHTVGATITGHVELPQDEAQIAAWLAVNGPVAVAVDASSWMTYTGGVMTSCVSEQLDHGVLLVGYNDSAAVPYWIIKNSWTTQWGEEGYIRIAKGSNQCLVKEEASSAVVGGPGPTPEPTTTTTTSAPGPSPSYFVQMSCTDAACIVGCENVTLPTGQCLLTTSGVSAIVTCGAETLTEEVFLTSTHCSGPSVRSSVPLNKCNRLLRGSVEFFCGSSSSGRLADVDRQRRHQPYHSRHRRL
#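 Purified cruzain at 1.5 nM, pre-incubated 15 min with compound at room temperature in 100 mM sodium acetate pH 5.5, 5 mM DTT, 0.00005% Triton X-100. Reaction started with 2 uM Z-FR-AMC; AMC fluorescence increase over 60 s gives rate.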
# Cruzain Triton: cruzain (T. cruzi) inhibition with detergent. AID 1478. Potency, µM, for inactives: max response, negative = inhibition, most hits filed as inhibitors. P25779. 0.43% of 200,000 active. purified cruzain, Z-FR-AMC fluorescence, 0.01% Triton;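 further: plate controls were neutral wells for no effect and buffer without enzyme for full effect; nearly all actives have a fitted effect of over 40% in size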
#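 Z-FR-AMC hydrolysis (2 uM substrate) by cruzain (1.5 nM) monitored kinetically at ex 360/em 450 nm after 15 min room-temperature compound exposure; 0.01% Triton X-100, pH 5.5, 5 mM DTT.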
# Numbers without * were called inactive; ? = inconclusive. Compounds with a hit are over-represented: about 2.6% of the library has one in this group of screens. The call rests on the fitted dose curve; in most records, active means well fitted curve in the direction sought with a large enough effect; inconclusive means small, poorly fitted or top-dose-only effect, or another doubt; inactive means no such curve, though single readings can be large; an effect the other way counts as inactive or inconclusive. Potency means the concentration at half of the fitted maximal effect.
SMILES,Cruzain noTriton,Cruzain Triton
COc1ccc(Cl)cc1Nc1nc(-c2sc(NC(=O)c3ccco3)nc2C)cs1,15.8µM*,-1.1%
O=C(NCCc1ccccc1)c1cccs1,-0.8%,6.4%
Cc1ccc(C(=O)c2sc(Nc3ccccc3)c(C#N)c2N)cc1,7.7%,-5.2%
CCOc1ccc(NC(=O)/C=C/c2ccc(OC)cc2)c([N+](=O)[O-])c1,3.98µM*,14.1µM*
COc1ccc(N=C2C(=Nc3ccc(OC)cc3)N(c3ccccc3)C(=S)N2C(=O)c2ccc(Cl)cc2)cc1,3.98µM*,-2.6%
CCOC(=O)c1cnc(SCC(=O)Nc2nnc(CC)s2)nc1N,-2.5%,2.6%
CCOC(=O)CCc1nc2ccccc2[nH]1,-0.8%,-5.0%
CCOC(=O)c1c(NC(=O)C2CCN(S(=O)(=O)c3cccs3)CC2)sc(C)c1C,-18.4%,-3.9%
Cc1ccc(CNc2nc(N)c([N+](=O)[O-])c(Nc3ccc(F)cc3)n2)cc1,15.8µM*,-0.3%
Cc1nc2cc(C(=O)OCC(=O)NC34CC5CC(CC(C5)C3)C4)ccc2n1-c1ccccc1,-10.4%,-6.5%
CCCn1c(O)c(/C=C2\C=NN=C2c2ccccc2)sc1=S,5.1%,-7.2%
C=C(C)Cn1c(SCC)nc2ccccc2c1=O,-4.1%,-5.7%
Cc1ccccc1OCCn1cc(C(=O)c2ccco2)c2ccccc21,16.2%,-8.8%
CCOC(=O)C1=C(CN(CC)Cc2ccccc2)NC(=O)NC1c1ccc(OC(C)C)cc1 (stereo unspecified),5.3%,-7.6%
Cc1ccc(NC(=S)N(Cc2cccs2)Cc2cc3cccc(C)c3[nH]c2=O)cc1,15.8µM*,-3.3%
CSc1nc(NCc2ccco2)c2sc3nc(C(C)C)c4c(c3c2n1)CC(C)(C)OC4,-3.6%,-1.3%
O=c1oc(-c2ccco2)nc2c1cnn2-c1ccccc1,0.4%,-1.8%
CCc1cc2ccc(OC)cc2nc1SCC(=O)Nc1cc(C)on1,10µM*,6.7%
COCCCNC(=O)c1ccc2c(=O)n(Cc3ccc(OC)cc3)c(=O)[nH]c2c1,20.8%,0.0%
O=C(Nc1cccc(Cl)c1N1CCCCC1)c1ccc(N2CCOCC2)c([N+](=O)[O-])c1,-2.1%,-7.1%
O=C(O)c1ccc(N2C(=O)CC(SC(=Nc3ccccc3)Nc3ccccc3)C2=O)cc1 (stereo unspecified),-2.3%,-2.3%
CCOC(=O)C(Cc1c[nH]c2ccccc12)NC(=O)COc1ccc(Cl)cc1 (stereo unspecified),10.7%,-7.7%
CCOc1ccc(-c2cc(NC(=O)Nc3cccc(C(C)=O)c3)c(C(=O)OC)s2)cc1,20.5%,-1.8%
CCOC(=O)c1c(-c2ccccc2)oc2cc(Br)c(OCc3ccccc3)cc12,3.5%,0.0%
CCOC(=O)Oc1ccc2c(=O)c(Oc3cccc(C)c3)coc2c1,-11.0%,-4.9%
SMILES,Cruzain noTriton,Cruzain Triton
O=C(NCCNC(=O)c1ccco1)c1cccc(F)c1,1.6%,0.0%
CSc1nsc(/C=C/Nc2ccc(C)cc2)c1C#N,3.16µM*,-1.4%
CO[C@@H]1[C@@H](OC(N)=O)[C@@H](O)[C@H](Oc2ccc3c(O)c(NC(=O)c4ccc(O)c(CC=C(C)C)c4)c(=O)oc3c2C)OC1(C)C,26.6%,-12.2%
CC(NC(=O)COC(=O)CCc1ccc(S(=O)(=O)N2CCOCC2)cc1)C1CC2CCC1C2 (stereo unspecified),?,-4.1%
O=C(CSC1=NCCN1)C1COc2ccccc2O1 (stereo unspecified),1.26µM*,0.5%
O=C1c2cccc3c([N+](=O)[O-])ccc(c23)C(=O)N1c1ccccn1,-4.5%,-10.8%
Clc1ccc(-n2ncc3c(NCC4CCCO4)ncnc32)cc1 (stereo unspecified),-9.1%,-1.9%
CCN1c2ccccc2-c2nc(SCC(=O)Nc3ccc(C)c(Cl)c3)ncc2S1(=O)=O,?,-0.7%
CCOc1ccc(NC(=O)c2ccccc2NS(=O)(=O)c2ccc(F)cc2)c([N+](=O)[O-])c1,-3.4%,-4.7%
COc1ccc(C(=O)c2c(N)c(-c3nc(-c4ccccc4)cs3)c3ccccn23)cc1,7.94µM*,-2.9%
COc1cccc(/C=N/NC(=O)c2cc(-c3cccn3C)n[nH]2)c1,25.1µM*,1.0%
O=c1oc2ccccc2cc1-c1cn2cc(Cc3cc(Cl)ccc3Cl)sc2n1,-7.4%,-0.3%
Cc1snc2sc(C(=O)c3ccc(Br)cc3)c(N)c12,15.8µM*,20µM*
CCSc1nc2c(c(=O)[nH]1)C(c1cccnc1)C(C(=O)OC)=C(C)N2 (stereo unspecified),-6.5%,-2.2%
CCCCC(=O)Nc1nnc(S(=O)(=O)N(C)Cc2ccccc2)s1,0.5%,-2.0%
Cn1nc(-c2ccccc2)c(CSc2ccccc2Cl)c1Cl,-0.3%,2.7%
CCN(CC)c1ccc(N2C(=O)/C(=C\c3cccs3)SC2=S)cc1,25.1µM*,-3.3%
Cc1cccc(NC(=O)Nc2nnc(N(C)Cc3ccccc3)s2)c1,4.9%,-7.6%
COc1cc(/C=N/Nc2snc(SC)c2C#N)ccc1O,-28.4%,-0.4%
Cc1nn(-c2ccccc2)c(C)c1/C=N/NC(=O)CSc1nnc(SCc2cccc3ccccc23)s1,3.98µM*,-3.7%
CCOC(=O)c1c(C)nc(SCC(N)=O)c(C#N)c1-c1ccccc1,-1.6%,-1.9%
Cc1ccc(S(=O)(=O)c2c(COC(=O)c3ccccc3Cl)c(-c3ccccc3)nn2C)cc1,20µM*,3.1%
CN1CCc2nc(NC(=O)c3cccc(S(=O)(=O)N4CCc5ccccc54)c3)sc2C1,15.8µM*,-4.9%
CC1(C)OCC(CSC2=C(SCC3COC(C)(C)O3)C(=O)c3ncccc3C2=O)O1 (stereo unspecified),?,15.8µM*
CCOc1ccc(NC(=S)N(CCc2c(C)[nH]c3ccc(C)cc23)Cc2ccco2)cc1,3.16µM*,2.9%
SMILES,Cruzain noTriton,Cruzain Triton
Cc1ccc(C)c(S(=O)(=O)c2cn(Cc3ccccc3)c3cc(F)c(F)cc3c2=O)c1,25.1µM*,-4.8%
CC1Cc2ccccc2N1C(=O)CSc1nnc2c(n1)[nH]c1ccccc12 (stereo unspecified),0.6%,-0.5%
Cc1ccccc1-n1c(SCC(=O)N/N=C/c2c(C)nn(-c3ccccc3)c2C)nc2ccccc2c1=O,?,-2.7%
Cc1cccc(NC(=O)CSC2=Nc3ccccc3C3=NC(CCC(=O)NCc4ccco4)C(=O)N23)c1 (stereo unspecified),21.4%,-6.2%
CCC1CCCCN1C(=S)NCc1ccccc1 (stereo unspecified),9.4%,-1.8%
O=C(CNC(=O)c1ccccc1)OCc1nc2ccccc2s1,12.6µM*,25.1µM*
CN(C)S(=O)(=O)c1ccc(NC(=O)c2cc(F)c(F)cc2Cl)cc1,10.5%,-3.6%
Cc1ccc(-n2nnnc2SCC(=O)Nc2nc(-c3ccc(F)cc3)cs2)cc1C,?,3.5%
O=C(CSc1nc(-c2ccccc2)nc2c1Cc1ccccc1O2)Nc1ccccc1,25.1µM*,9.1%
CCOC(=O)C1[C@H]2C(=O)N(CCCOC)C[C@]23C=C[C@H]1O3 (stereo partly specified),-6.3%,3.6%
CCOC(=O)C1CCN(C(=O)c2ccc(Cl)c(Cl)c2)CC1,5.6%,-3.7%
CCOC(=O)c1sc(N(Cc2ccccc2)C(=O)COC(=O)c2ccc(O)cc2)nc1C,15.8µM*,-4.5%
O=C(NS(=O)(=O)c1ccccc1Cl)c1ccc[nH]1,3.2%,-2.6%
Cc1ccc(-c2nnc(Nc3cccc(Cl)c3)c3ccccc23)cc1S(=O)(=O)N1CCOCC1,3.0%,-2.8%
Cc1ccc(C(=O)c2sc(Nc3ccccc3)c(S(=O)(=O)c3ccccc3)c2N)c(C)c1,7.94µM*,-1.9%
CC(=O)NC(Cc1ccccc1)C(=O)NC1CCN(C(=O)c2cnccn2)CC1 (stereo unspecified),-10.4%,-8.1%
Brc1ccccc1-c1nnc(COc2ncnc3c2cnn3-c2ccccc2)o1,-14.5%,-4.1%
COc1ccc2cc3cc(C(=O)N4CCN(Cc5ccc6c(c5)OCO6)CC4)oc3nc2c1,0.4%,31.6µM*
COc1ccc2nc(NC(=O)CN3CCOCC3)sc2c1,2.1%,0.5%
